Experimental findings from ChEMBL document CHEMBL3988442, “University of Dundee, Small-Polar-MMV Screening Library” (2021) are described below.

The subject of the assay is Leishmania donovani. Nature of the assay: Leishmania intramacrophage assay. It is filed as functional, organism-based. Further details: scale not given: in the data most compounds retested in dose-response had high values.

The structures appear in SMILES notation. Hit rate of the full screen: of about 69,000 compounds, about 1,000 (1.4%) showed an effect of 50% or more. The sample holds strong results, similar compounds and a random draw of the others, so the mix is not that of the screen.

In the case of `N#Cc1ccc(N2CC3(CCN(c4nccs4)C3)C2)nc1.O=CO.O=CO`, the “Percent Effect” value (30.3 µM, […]) is recorded as 9.16%. Regarding `CCN1CC2(CCC1=O)CCN(CCOc1ccc(F)cc1)CC2`, the “Percent Effect” value (30.3 µM, […]) is on record as 19.57%. Still for that read-out and setting: with `CCN1CC2(CCN(CCOc3ccc(F)cc3)CC2)CC1=O` the figure was 52.2%. With `O=C1CC2(CCCC2)CN1CCOc1ccc(F)cc1`, the “Percent Effect” value (30.3 µM, […]) turned out to be 12.36%. `Cn1cc(C(=O)OC2CN(c3nc4c(C(F)(F)F)cccc4s3)C2)nn1`: under “30.3 µM, […]”, the “Percent Effect” value was 15.05%.

As to `Cc1ccc(C(=O)NCC(O)CN2CCCC2=O)cc1Cl` (stereo not given), where the note is “30.3 µM, […]”, the “Percent Effect” value is reported as -2.277%. In the case of `Cc1csc(CCNC(=O)C2CCCN(C3CCOCC3)C2)n1` (stereo not given), where the note is “30.3 µM, […]”, the “Percent Effect” value was -3.021%. Regarding `Cn1c(CCNC(=O)C2CCCN(C3CCOCC3)C2)n[nH]c1=O` (stereo not given), the “Percent Effect” value (30.3 µM, […]) came out at 60.82%.

In the case of `O=C(NCCc1c[nH]cn1)C1CCCN(C2CCOCC2)C1` (stereo not given), the “Percent Effect” value (30.3 µM, […]) is recorded as -4.763%. Consider `CC(C)c1nc(CN(C)C(=O)C2CC(=O)N(Cc3ccncc3)C2)cs1` (stereo not given), for which, under “30.3 µM, […]”, the “Percent Effect” value is 1.333%.

Turning to `Cn1ccnc1CN1CCC2(CC1)CC(NC(=O)c1ccccn1)CO2.O=C(O)C(F)(F)F` (stereo not given), the “Percent Effect” value (30 µM, 30.03 µM) came out at 2.919%. With `O=C(NC1COC2(CCN(Cc3ccccn3)CC2)C1)c1ccccn1.O=C(O)C(F)(F)F` (stereo not given), the “Percent Effect” value (30 µM, 30.03 µM) was found to be 99.23%. With `Cc1nc(C(=O)N(C)C)nn1-c1ccccc1C(C)C`, the “Percent Effect” value (30.3 µM, […]) is on record as 17.02%.

On to `CCN1CC2(CC1=O)CN(Cc1cnn(C)c1)CCN(C(C)=O)C2.O=C(O)C(F)(F)F` (stereo not given), for which the “Percent Effect” value (30 µM, 30.03 µM) worked out at 8.348%.

With `O=C(NCCc1ccccc1)C1CCC(Cn2cnnn2)CC1` (stereo not given), the “Percent Effect” value (30 µM, 30.03 µM) came to 4.824%. For the compound `CCC(=O)N1CCN(S(=O)(=O)c2cccc(F)c2)[C@H]2CS(=O)(=O)C[C@H]21`, the “Percent Effect” value (30.3 µM, […]) is 19.41%. With `COCC(=O)N1CCN(S(=O)(=O)c2ccccc2)[C@H]2CS(=O)(=O)C[C@H]21`, for the setting “30.3 µM, […]”, the “Percent Effect” value was 50.92%. On to `COCC(=O)N1CCN(S(=O)(=O)c2cccs2)[C@H]2CS(=O)(=O)C[C@H]21`, for which the “Percent Effect” value (30.3 µM, […]) was -6.326%.

With `CS(=O)(=O)CC(=O)N1C[C@@H]2COC[C@]2(c2nnc(C3CC3)o2)C1`, the “Percent Effect” value (30 µM, 30.03 µM) worked out at 6.501%. Consider `COc1cccc2c1ccn2CCC(=O)Nc1c2c(nn1C)CSC2`, for which the “Percent Effect” value (30.3 µM, […]) is -9.12%. For the compound `CCN(CC)C(=O)CS(=O)(=O)c1cc(OC)c(OC)cc1C`, for the setting “30.3 µM, […]”, the “Percent Effect” value was -79.93%. Take `N#Cc1c(F)cccc1N1CCCC(C(=O)Nc2nncs2)C1` (stereo not given): the “Percent Effect” value (30.3 µM, […]) amounted to 39.68%. In the case of `N#Cc1c(F)cccc1N1CCC(C(=O)Nc2nccs2)CC1`, the “Percent Effect” value (30.3 µM, […]) was found to be 8.432%. The same measure, in the same setting: with `N#Cc1c(F)cccc1N1CCN(C(=O)Nc2nncs2)CC1` the figure was 50.08%; with `COCCN(Cc1ccccc1)Cc1nc(-c2ccsc2)no1`, 22.89%. Regarding `Cc1cc(C2CCC2)nc(NCC(C)(C)N2CCCC2)n1`, the “Percent Effect” value (30.3 µM, […]) was 9.291%. Take `Cc1cc(C2CCC2)nc(NCC(C)(C)N2CCOCC2)n1`: where the note is “30.3 µM, […]”, the “Percent Effect” value is given as 23.38%.

Turning to `CCN1CCN(C(C)(C)CNc2nc(C)cc(C3CCC3)n2)CC1`, the “Percent Effect” value (30.3 µM, […]) was 54.39%. `CCc1nc(C)c([C@H]2CN(C)C[C@@H]2C(=O)NCCc2cnccn2)[nH]1`: the “Percent Effect” value (30 µM, 30.03 µM) came to 23.64%. As for `CCNC(=O)NC(=O)CN1CCOC(c2ccccc2Cl)C1` (stereo not given), the “Percent Effect” value (30.3 µM, […]) is 7.788%. The same measure, in the same setting: with `CN(C)CCNc1cc(-c2ncccn2)c2cc[nH]c2n1` the figure was 4.01%.

For the compound `COc1ccc2c(c1)Cc1c-2nc(N)c(C#N)c1C1CCOC1` (stereo not given), under “30.3 µM, […]”, the “Percent Effect” value is 63.86%. Turning to `N#Cc1c(N)nc2c(c1C1CCOC1)CCc1cc(O)ccc1-2` (stereo not given), the “Percent Effect” value (30.3 µM, […]) is recorded as -89.94%. For `COc1ccc2c(c1OC)Cc1c-2nc(N)c(C#N)c1C1CCOC1` (stereo not given), where the note is “30.3 µM, […]”, the “Percent Effect” value turned out to be 11.41%.

Consider `Cc1nn(C)c(N(C)C)c1CNCc1cccc(OCCN(C)C)c1`, for which, for the setting “30 µM, 30.03 µM”, the “Percent Effect” value was -13.13%. On to `Cc1cc(C)n(C2CN(CC(=O)N(C)Cc3ccco3)C2)n1`, for which, where the note is “30.3 µM, […]”, the “Percent Effect” value is -0.4731%. Take `COc1cccc(CN(C)C(=O)CN2CC(n3nc(C)cc3C)C2)c1`: the “Percent Effect” value (30 µM, 30.03 µM) stood at 4.207%. `COc1ccccc1CN(C)C(=O)CN1CC(n2nc(C)cc2C)C1`: under “30.3 µM, […]”, the “Percent Effect” value is 72.41%. For `CC(=O)N1CCC(N2CC[C@H](c3nc4cc(C)ccc4o3)C2)CC1`, the “Percent Effect” value (30.3 µM, […]) is 22.67%.

`CCn1nc(C)c2ncnc(NCC(=O)N3CCOCC3)c21`: under “30 µM, 30.03 µM”, the “Percent Effect” value is 13.04%.

With `CCN(CC)C(=O)Cn1ccc2cc(NC(=O)NC3CC3)ccc21`, the “Percent Effect” value (30 µM) was determined as 18.91%.

For the compound `O=C(O)C(F)(F)F.O=C1CC[C@H]2[C@H](CCN2c2ncc(F)cn2)N1c1ccccc1`, the “Percent Effect” value (30.3 µM, […]) was 36.83%. On the same count and under the same terms, with `O=C(c1cnccn1)N1CC[C@H]2[C@@H]1CCC(=O)N2c1cccnc1` the figure was 69.01%; with `Cc1cnc(N2CC[C@H]3[C@@H]2CCC(=O)N3c2ccccc2)nc1.O=C(O)C(F)(F)F`, 39.44%. Consider `Cc1ccoc1C(=O)N1CC[C@H]2[C@@H]1CCC(=O)N2c1cccnc1.O=C(O)C(F)(F)F`, for which, where the note is “30.3 µM, […]”, the “Percent Effect” value is 3.255%. Same read-out and setting: with `O=C(c1cccs1)N1CC[C@H]2[C@@H]1CCC(=O)N2c1cccnc1` the figure was -14.6%; with `Cc1cnc(C(=O)N2CC[C@H]3[C@@H]2CCC(=O)N3c2cccnc2)cn1.O=C(O)C(F)(F)F`, 26.72%. Consider `O=C(O)C(F)(F)F.O=C1CC[C@H]2[C@H](CCN2c2ncccn2)N1c1ccccc1`, for which the “Percent Effect” value (30.3 µM, […]) is reported as 50.79%. Regarding `O=C(c1cscn1)N1CC[C@H]2[C@@H]1CCC(=O)N2c1ccccc1`, the “Percent Effect” value (30.3 µM, […]) worked out at 4.628%. In the case of `Cc1ccc(C(=O)N2CC[C@H]3[C@@H]2CCC(=O)N3c2cccnc2)o1.O=C(O)C(F)(F)F`, for the setting “30.3 µM, […]”, the “Percent Effect” value is recorded as 56.88%.
